# Test results: PubChem BioAssay AID540326 (Broad Institute, 2011)
# This is one part of the list. Calls of active or inactive are those of the source.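 How the source made its calls: active means quenching, a falling signal, with AC50 below a set limit tied to the top valid dose (actives reach about 32 µM in these data); inconclusive means no clear call, values can overlap the other calls; inactive means rising signal, and the rest.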
# Test: DiI-HDL fluorescence quenchers, cell-free, dose response, artefact control for SR-BI HDL uptake inhibitor project, biochemical, cherry-pick samples, plate reader fluorescence (AID 540326)
# Details: 30 min; AC50: cell-free DiI-HDL fluorescence quenching; series mostly up to 35 µM
row,Structure (SMILES),AC50
1,CCOc1ccc(OCCSc2nc3ccccc3n2CC(=O)O)cc1,inactive
2,COC(=O)C1=CN(c2ccc(F)c(F)c2)C=C(C(=O)OC)C1c1ccc([N+](=O)[O-])cc1,inactive
3,Cc1cccc(N2CCN(C(=O)CN(C)S(=O)(=O)c3ccc4c(c3)CCC(=O)N4)CC2)c1C,inactive
4,CCCOC1CCCN(C(=O)c2cc(COc3cncc(Cl)c3)on2)C1 (centres undefined),inactive
5,CC(C)OCCCNC(=O)c1ccc(C2SCC(=O)N2Cc2ccco2)cc1 (centres undefined),inactive
6,CCCC(=O)Nc1ccc(Cl)c(NC(=O)c2ccc(Br)o2)c1,inactive
7,Cc1cc(NC(=O)Nc2ccccc2)n(-c2ccccc2)n1,inactive
8,CCCCC(=O)Nc1nc(C)c(-c2csc(Nc3ccc(Cl)cc3)n2)s1,1930 nM (active)
9,O=C(Nc1cccc(NC(=O)N2CCN(c3ccccc3)CC2)c1)N1CCN(c2ccccc2)CC1,inactive
10,O=c1cc(N2CCCCC2)c(-c2ccccc2)nn1Cc1cccc(F)c1,inactive
11,O=C(NC1CC2CCCC(C1)N2C(=O)N1CCCCC1)C1CCCCC1 (centres undefined),inactive
12,CCCOC(=O)c1[nH]c2c(c1C)C(=O)CC(c1cc(OC)c(OC)c(OC)c1)C2 (centres undefined),inactive
13,CCOC(=O)c1[nH]c2c(c1-c1ccccc1)C(=O)CC(c1ccc(Cl)cc1)C2 (centres undefined),inactive
14,O=C(Nc1cccc(NC(=O)c2ccccc2[N+](=O)[O-])c1)c1ccccc1Cl,inactive
15,CCOc1ccc(NC(=O)CN2CCN(CC(=O)Nc3ccc(OC)cc3)CC2)cc1,inactive
16,C=CCCC(=O)Nc1nc(C)c(-c2csc(Nc3ccc(Cl)cc3)n2)s1,2190 nM (active)
17,COc1cccc(N(CC(=O)NC2CCCC2)C(=O)Cn2nnc(-c3ccc(C)cc3)n2)c1,inactive
18,O=C(Nc1ccc(-c2csc(Nc3cccc(C(F)(F)F)c3)n2)cc1)c1cccc(C(F)(F)F)c1,435 nM (active)
19,CCCC(=O)N1c2ccc(-c3csc(N)n3)cc2CC1C (centres undefined),inactive
